{"source": "PubChem BioAssay (NCI)", "note": "The panel holds about 83,000 compounds, 20% with a hit somewhere; the sample as a whole holds those more often.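 Interpretation: 100, growth as untreated; towards 0, rising growth inhibition; 0, no net growth; 0 to -100, cell death. Compounds scoring below 10 were considered active.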 The source made the active and inactive calls."}
{"test_system": "RPMI-8226 leukemia", "assay": "NCI-60 one-dose screen, 48 h (100 = growth as untreated, 0 = no growth, -100 = all killed)", "conditions": "10 µM unless noted", "protocol": "Growth inhibition of the RPMI-8226 human tumor cell line is measured as a screen for anti-cancer activity. Cells are grown in 96 well plates and exposed to the test compound for 48 hours. Compounds are tested at a single concentration, which is 10^-5 M for most compounds. The reported endpoint is percent growth (GI% or GIPRCNT), where numbers from 0 - 100% represent growth inhibition, and numbers from -100% - 0 represent cell death. For example, a value of 40 represents 60% growth inhibition. A value of 0 means no net growth occurred over the course of the experiment. A value of -40 indicates 40% of cells at the beginning of the experiment died by the end of the experiment. A value of -100 means all cells are dead at the end of the experiment.\nNCI-60 Human Tumor Cell Lines Screen was performed using the standard one-dose NCI protocol, which is described in more detail at https://dtp.cancer.gov/discovery_development/nci-60/default.htm.\nCompounds with GIPRCNT values below 10 were considered active. Activity score was based on GIPRCNT using the following formula: […]\nScore is 0 for GIPRCNT values of 100 or above, 50 for GIPRCNT values of 0, and 100 for GIPRCNT values of -100."}
{"molecule": "COc1cc(C(=O)C[n+]2ccccc2)ccc1OC(C)=O", "growth": "97.9% (inactive)"}
{"molecule": "COc1ccc(NC(=O)Nc2ccc(-c3ccc(OC)c(OC)c3)nc2C)cc1", "growth": "83.8% (inactive)"}
{"molecule": "O=C(NOC1OC(CO)C(O)C(O)C1O)Nc1ccccc1", "note": "(stereo not given)", "growth": "87.3% (inactive)"}
{"molecule": "CC12CCC3C(CCC4CC(O)CCC43C)C1C/C(=C/O)C(=O)O2", "note": "(stereo not given)", "growth": "91.3% (inactive)"}
{"molecule": "O=C1COc2ccccc2C(=O)N1CCCCNc1ccccc1", "growth": "28.3% (inactive)"}
{"molecule": "CN1C(=O)C2(NN=C(c3cccc4ccccc34)S2)c2ccccc21", "note": "(stereo not given)", "growth": "18.2% (inactive)"}
{"molecule": "CC1=C[S+](c2ccccc2)c2cccc3cc4ccccc4c1c23", "note": "(stereo not given)", "growth": "-32.5% (active)"}
{"molecule": "C=C1C(=O)O[C@H]2[C@H]1CC/C(COC(=O)c1ccc3ccccc3c1)=C\\CC[C@@]1(C)O[C@@H]21", "growth": "-39.3% (active)"}
{"molecule": "O=C1/C(=C/c2cccc3cnccc23)Cc2cc(F)ccc21", "growth": "85.9% (inactive)"}
{"molecule": "COc1ccc(-c2ccc(NC(=O)Nc3ccc(Cl)c(C(F)(F)F)c3)c(C)n2)cc1", "growth": "9.87% (active)"}
{"molecule": "C=C1C(=O)O[C@H]2[C@H]1CC/C(COC(=O)c1ccc(C#N)cc1)=C\\CC[C@@]1(C)O[C@@H]21", "growth": "-35.8% (active)"}
{"molecule": "Nn1c(CN2CCN(c3cc4c(cc3F)c(=O)c(C(=O)O)cn4C3CC3)CC2)n[nH]c1=S", "growth": "102% (inactive)"}
{"molecule": "CCOC(=O)CSc1nnc(-c2cc3c([nH]c4ccccc43)c(-c3cccc(O)c3)n2)n1-c1ccc(C)cc1", "growth": "76.1% (inactive)"}
{"molecule": "Fc1ccc(/C=N/n2c(-c3cc(Cl)cc(Cl)c3Cl)nn(CNc3ccc(Cl)nn3)c2=S)cc1", "growth": "82.4% (inactive)"}
{"molecule": "N#CC(C#N)=C(C#N)c1c[nH]c2ccccc12", "growth": "68.4% (inactive)"}
{"molecule": "CCNc1ncnc2n[nH]nc12", "growth": "95.5% (inactive)"}
{"molecule": "O=C(NNC(=O)c1ccc([N+](=O)[O-])cc1)c1ccc([N+](=O)[O-])cc1", "growth": "95.5% (inactive)"}
{"molecule": "NC(=S)NNC1CCCCC1", "growth": "93.9% (inactive)"}
{"molecule": "Nc1nc(-c2cc3c(cc2Cl)NC(=O)/C3=C/c2ccccc2)cs1", "growth": "37.6% (inactive)"}
{"molecule": "CC(=O)N1N=C2N(Cc3ccccc3)C(=O)c3c(sc4c3CCCC4)N2C1c1cn(-c2ccccc2)nc1-c1ccc(Cl)cc1", "note": "(stereo not given)", "growth": "87.9% (inactive)"}
{"molecule": "CCOC(=O)c1noc2c1CCc1cn(Cc3cc(OC)cc(OC)c3)cc1-2", "growth": "99.9% (inactive)"}
{"molecule": "Nc1ncnc2c1c(-c1ccc(Oc3ccccc3)cc1)nn2C[C@@H]1SSC[C@H]1O", "growth": "50.9% (inactive)"}
{"molecule": "COc1ccc(/C(Cl)=N/N=C(\\Cl)c2cc(OC)c(OC)c(OC)c2)cc1OC(C)=O", "growth": "89.4% (inactive)"}
{"molecule": "NC(=NCCCOc1ccc(F)cc1)Nc1ccc(Cl)c(Cl)c1", "growth": "39.1% (inactive)"}
{"molecule": "CCCCOc1nc2ccc(Cl)cc2cc1/C=C/C(=O)/C=C/c1ccc(OC)cc1", "growth": "8.93% (active)"}
{"molecule": "C=CC(=O)Nc1cccc(Nc2nc(Nc3ccc(OCCOC(F)F)cc3)ncc2F)c1", "growth": "42.1% (inactive)"}
{"molecule": "CCn1c(SC)nnc1-c1cc2c([nH]c3ccccc32)c(-c2cccc(O)c2)n1", "growth": "30.1% (inactive)"}
{"molecule": "CN(C)CCCOc1c(Br)cc(/C=C/C(=O)N(C)CCc2cc(Br)c(OCCCN(C)C)c(Br)c2)cc1Br", "growth": "-23.6% (active)"}
{"molecule": "COc1cc([C@@H]2c3cc4c(cc3C(OC3O[C@@H]5COC(C)O[C@H]5[C@H](O)[C@H]3O)C3COC(=O)[C@@H]32)OCO4)cc(OC)c1O", "note": "(stereo not given in full)", "growth": "37.4% (inactive)"}
{"molecule": "CC(=O)N1N=C(CCC(=O)c2nc3ccc([N+](=O)[O-])cc3[nH]2)OC1c1ccc(O)cc1", "note": "(stereo not given)", "growth": "120% (inactive)"}
{"molecule": "Cc1cccc(NCS(=O)(=O)O)c1", "growth": "102% (inactive)"}
{"molecule": "COc1ccc2c(-c3ccc(F)cc3)c(C#N)c(=NC(C)=O)oc2c1", "growth": "12.3% (inactive)"}
{"molecule": "COc1ccc(/C=N/C2=NNC(C)(c3ccccc3O)N2C(Cc2c[nH]c3ccccc23)C(=O)O)cc1", "note": "(stereo not given)", "growth": "-15.2% (active)"}
{"molecule": "CC(C(=O)O)N1C(N)=NNC1c1ccccc1O", "note": "(stereo not given)", "growth": "73.1% (inactive)"}
{"molecule": "O=C(Cn1c2ccccc2c2ccncc21)N/N=C\\c1ccc2ccccc2c1", "growth": "-1.73% (active)"}
{"molecule": "CCC1S/C(=N\\N=C(/C)c2ccco2)N(c2ccccc2)C1=O", "note": "(stereo not given)", "growth": "60.4% (inactive)"}
{"molecule": "COc1cc(NC(C)CCCN2C(=O)c3ccccc3C2=O)c2nccc(C)c2c1OC", "note": "(stereo not given)", "growth": "64.3% (inactive)"}
{"molecule": "COc1cc2c(/C=C3/C(=O)Nc4ccc(O)cc43)c(Cl)n(Cc3cc(OC)c(OC)c(OC)c3)c2cc1C", "growth": "-22.9% (active)"}
{"molecule": "COc1ccc(CCNC=O)cc1OC", "growth": "108% (inactive)"}
{"molecule": "Cc1cc[n+](CCCC[n+]2ccc(C)cc2)cc1", "growth": "94.2% (inactive)"}
